These results are taken from ChEMBL document CHEMBL4513149, “CO-ADD screening of MMV (CH) - MMV compounds” (2021).

Entries with a potency or affinity are not part of this list.

In the assay the test system is Cryptococcus neoformans. Conditions: Concentration 20 uM; ASSAY_TEST Inhibition of Fungal Growth; detection method Resazurin; Absorption (OD600-OD570); plate type 384well; NBS; CORNING #3640. (The colour change of resazurin is a common sign of viable cells or microbes.)
By Inhibition is commonly meant the drop in the measured response relative to a control, in per cent. In the case of `Cc1cc(O)nc(-n2nc(C)cc2C)n1`, the Inhibition is recorded as -1.19%. On to `CC(=O)O.CC(=O)O.Nc1ncnc2c1ncn2[C@@H]1O[C@H](COS(=O)(=O)NC(=O)c2ccccc2O)[C@@H](O)[C@H]1O`, for which the Inhibition is reported as -8.69%. With `O=C(C1CCN(c2nnnn2-c2ccccc2)CC1)N1CCc2ccccc2C1`, the Inhibition is -8.99%. In the case of `CC(C)(C)c1cc(C(=O)N2CCN(c3nccnc3C#N)CC2)n(Cc2ccccc2)n1`, the Inhibition came to 1.25%. `CS(=O)(=O)c1cccc(-c2cnc3[nH]cc(-c4ccc(CCC(=O)O)cc4)c3c2)c1`: the Inhibition is -4.04%.

On to `O=C(CCC1CCCCC1)Nc1cccc(-c2nnc(-c3ccco3)o2)c1`, for which the Inhibition is on record as -12.99%. For the compound `CC(C)n1ncc2c(C(=O)NCC(c3cccs3)N3CCOCC3)cc(-c3ccccc3)nc21` (stereo not given), the Inhibition is reported as -15.65%.

Regarding `CCOc1ccc2cc(-c3nn(C(C)(C)C)c(N)c3C(N)=O)cnc2c1.Cl`, the Inhibition is listed as -7.03%.

As to `CNc1snc(C)c1C(=O)NCCOc1ccc(OC)cc1`, the Inhibition came out at 1.78%. The figure for `COc1cc(CN2CCC3(C=Cc4ccccc43)CC2)cc2c1OCO2` is -8.59%; for `COc1cccn2c(C(=O)N3CCCCC3)c(C(F)(F)F)nc12` it is -6.15%; for `Cc1cc(OCC(=O)Nc2ccc(C(C)C)cc2)n(C)c(=O)c1C#N` it is 4.44%. The figure for `Nc1ncnc2[nH]nc(Cc3cccc4ccccc34)c12` is -8.72%; for `O=C1N(Cc2cc3ccccc3s2)CC2CN(Cc3ccccc3)CCN12` (stereo not given) it is -4.73%. With `NC(=O)c1cc(Br)ccc1OCCOc1ccccc1`, the Inhibition is listed as -9.83%. In the case of `Cc1cc2ccccc2n1CC(=O)N1CC(C(=O)N2CCCCC2)Oc2ccccc21` (stereo not given), the Inhibition is -5.34%. In the case of `CC(C)c1ncc(-c2ccncc2)c([C@H]2CC[C@H](CNC(=O)c3cccnc3)CC2)n1`, the Inhibition is listed as -3.68%. Then `Cl.NCC(c1cccs1)S(=O)(=O)c1ccccc1` (stereo not given), with -1.15%; and `CC1=Nc2ccc(Cl)cc2C(c2ccccc2)N1CCNC(=O)CN(C)C` (stereo not given), with 10.1%; and `CCOc1ccc(OCC(=O)Nc2cc(C)cc(C)c2)cc1`, with -6.41%. Then `Cc1nn2c(O)c3c(nc2c1-c1ccc(F)cc1)CCCC3`, with -6.74%; and `Cc1ccc2[nH]c3c(NCCN(C)C)ncnc3c2c1`, with -5.96%. With `Cc1cc(Cl)c(S(=O)(=O)N2CCCC2)cc1OCC(=O)NC1CCCCC1`, the Inhibition is -9.39%. The figure for `CCN(CC)CCCN1CCN(C(=O)c2cccc(-c3noc(C(F)(F)F)n3)c2)CC1` is -3.47%; for `Cc1cc(C)c2cc(C(=O)NC3CCCCCCC3)[nH]c2c1` it is -6.05%; for `Cc1cccc(NC(=O)c2cc(S(=O)(=O)N(C)c3ccc(F)cc3)ccc2Cl)n1` it is -4.89%. Turning to `COc1ccc(C2=NCCN2)cc1-c1cn(-c2cccc(C3=NCCN3)c2)nn1.O=C(O)C(F)(F)F.O=C(O)C(F)(F)F`, the Inhibition is listed as -2.18%. The figure for `C[C@]1(O)C[C@@H](c2nc(-c3ccc4ccc(-c5ccccc5)nc4c3)c3c(N)nccn32)C1` [LINSITINIB] is -8.41%; for `CC(C)(C)C(=O)N(CCCCCCN1C[C@H](O)[C@@H](O)[C@H](O)[C@H]1CO)C1CCCCCC1` it is -2.01%. Regarding `O=C(NCCN1CCCC1)c1cc(NCCN2CCOCC2)nc2ccc(Cl)cc12`, the Inhibition is given as -7.83%. Take `Cc1ccc(NC(=O)CC2COc3ccccc3O2)cc1Cl` (stereo not given): the Inhibition is -13.17%.

As for `CCC(=O)Nc1ccccc1C(=O)Nc1ccccn1`, the Inhibition is reported as -4.64%.

On to `O=C(NCc1ccoc1)N1CCN(Cc2ccc3c(c2)OCO3)CC1`, for which the Inhibition is reported as 10.58%. Then `O=C(c1ccc(NCCO)cc1)C1C[C@H]1c1ccc(Cl)cc1` (stereo not given in full), with 2.16%; and `CC(C)(C)OC(=O)N1CCC(Cn2nc(-c3cnc4ccccc4c3)c3c(N)ncnc32)CC1`, with -9.75%.
